Test [1] is described as follows: BSK_LPS_PGE2: BioMAP Diversity Plus: LPS Assay for Prostaglandin E2 (PGE2) Biomarker Activity (AID 2283082). The settings on record: primary human HUVEC with PBMC; actives raise or lower the signal. The method, boiled down:
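PGE2 release measured by ELISA in an LPS-activated co-culture of human umbilical vein endothelial cells and peripheral blood mononuclear cells, read at 24 h post-dosing. DMSO served as baseline for bidirectional curve fitting.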

Read-out in test [2]: Macrophage colony-stimulating factor (MCSF), CSF1 (gene 1435)
The test can be described thus: BSK_LPS_MCSF: BioMAP Diversity Plus: LPS Assay for Macrophage colony-stimulating factor (MCSF) Biomarker Activity (AID 2283083). Conditions: primary human HUVEC with PBMC; actives raise or lower the signal. The method, boiled down: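 Human umbilical vein endothelial cells co-cultured with peripheral blood mononuclear cells were exposed to compound for 24 h. M-CSF levels were measured by ELISA, and bidirectional curve fitting used DMSO as the negative control and baseline.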

Read-out in test [3]: Tissue Factor, F3 (gene 2152)
The test can be described thus: BSK_LPS_TissueFactor: BioMAP Diversity Plus: LPS Assay for Tissue Factor Biomarker Activity (AID 2283084). Conditions: primary human HUVEC with PBMC; actives raise or lower the signal. The method, boiled down:
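Human umbilical vein endothelial cells co-cultured with peripheral blood mononuclear cells were dosed and stimulated with LPS. Cell-surface CD142 was quantified by ELISA at 24 h. Activity was fitted bidirectionally against DMSO baseline.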

Read-out in test [4]: Tumor necrosis factor (Homo sapiens) (UniProt P01375)
The test can be described thus: BSK_LPS_TNFa: BioMAP Diversity Plus: LPS Assay for Tumour Necrosis Factor alpha (TNFa) Biomarker Activity (AID 2283085).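 As to AC50: TNFa protein level quantified by ELISA in the co-culture.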 The settings on record: primary human HUVEC with PBMC; actives raise or lower the signal. In outline: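 TNFa was quantified by ELISA in LPS-activated co-cultures of human endothelial cells and PBMC, 24 h post-dosing. Both increases and decreases versus DMSO were fitted.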

Read-out in test [5]: Vascular cell adhesion molecule 1 (VCAM1), VCAM1 (gene 7412)
In words: BSK_LPS_VCAM1: BioMAP Diversity Plus: LPS Assay for Vascular cell adhesion molecule 1 (VCAM1) Biomarker Activity (AID 2283086). Conditions: primary human HUVEC with PBMC; actives raise or lower the signal. In outline: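 VCAM-1 quantified by ELISA in an LPS-activated co-culture of human endothelial cells and peripheral blood mononuclear cells, read 24 h post-treatment. Fitted in both directions versus DMSO; parallel SRB staining flags overt cytotoxicity.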

Read-out in another test: CD38, CD38 (gene 952)
The test can be described thus: BSK_SAg_CD38: BioMAP Diversity Plus: SAg Assay for CD38 Biomarker Activity (AID 2283087). The settings on record: primary human HUVEC with PBMC; actives raise or lower the signal. The method, boiled down:
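CD38 quantified by ELISA (fluorescence) in a superantigen-activated endothelial cell–PBMC co-culture at 24 h post-dose. Activity fitted in both directions relative to DMSO; parallel SRB and Alamar Blue cytotoxicity read-outs.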

Read-out in the next test: CD40, CD40 (gene 958)
The test can be described thus: BSK_SAg_CD40: BioMAP Diversity Plus: SAg Assay for CD40 Biomarker Activity (AID 2283088). Conditions: primary human HUVEC with PBMC; actives raise or lower the signal. The method, boiled down: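 Human umbilical vein endothelial cells co-cultured with PBMC; CD40 levels measured by ELISA with fluorescence read-out 24 h after chemical dosing. Gain or loss of signal fitted bidirectionally against DMSO baseline.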

Read-out in another test: CD69, CD69 (gene 969)
The test can be described thus: BSK_SAg_CD69: BioMAP Diversity Plus: SAg Assay for CD69 Biomarker Activity (AID 2283089). The settings on record: primary human HUVEC with PBMC; actives raise or lower the signal. In outline:
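ELISA, fluorescence read-out: CD69 on human umbilical vein endothelial cell + PBMC co-culture, 24 h post-dosing. Gain or loss of signal fitted bidirectionally against DMSO baseline.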

Read-out in test [6]: Monocyte Chemoattractant Protein-1 (MCP1), CCL2 (gene 6347)
In words: BSK_SAg_MCP1: BioMAP Diversity Plus: SAg Assay for Monocyte Chemoattractant Protein-1 (MCP1) Biomarker Activity (AID 2283090). The settings on record: primary human HUVEC with PBMC; actives raise or lower the signal. The method, boiled down: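 Values derive from bidirectional fitting of ELISA-measured MCP1 against DMSO controls. Readings were taken 24 h after dosing human vascular endothelial cells co-cultured with peripheral blood mononuclear cells under superantigen stimulation.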

Read-out in test [7]: E-selectin (Homo sapiens) (UniProt P16581)
The test can be described thus: BSK_SAg_Eselectin: BioMAP Diversity Plus: SAg Assay for Eselectin Biomarker Activity (AID 2283091). The settings on record: primary human HUVEC with PBMC; actives raise or lower the signal. The method, boiled down: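 HUVEC co-cultured with PBMC, compound dosed then read at 24 h; E-selectin measured by ELISA. Activity fitted bidirectionally against DMSO as negative control and baseline.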

Read-out in test [8]: Monokine induced gamma interferon (MIG), CXCL9 (gene 4283)
The test can be described thus: BSK_SAg_MIG: BioMAP Diversity Plus: SAg Assay for Monokine induced gamma interferon (MIG) Biomarker Activity (AID 2283092). The settings on record: primary human HUVEC with PBMC; actives raise or lower the signal. The method, boiled down:
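ELISA readout of MIG/CXCL9; primary human umbilical vein endothelial cells co-cultured with peripheral blood mononuclear cells; 24 h post-dose; gain/loss fit vs DMSO baseline.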

Test [9] in a line: BSK_SAg_PBMCCytotoxicity: PBMC Cytotoxicity Assessment in the BioMAP Diversity Plus: SAg Assay (AID 2283093).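 Also: PBMC viability measured as Alamar Blue reduction fluorescence at 546/580 nm; fitted both ways against DMSO so a hit may be loss or gain of signal.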 Conditions: primary human HUVEC with PBMC. The method, boiled down: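 Alamar Blue reduction (6 h, 546/580 nm) reports PBMC cytotoxicity after 90 h superantigen activation (SEB, TSST-1; 20 ng/mL final each) with 1 h compound pre-treatment. Gain or loss of signal fitted versus DMSO.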

Read-out in test [10]: Interleukin-8 (IL8), CXCL8 (gene 3576)
The test can be described thus: BSK_SAg_IL8: BioMAP Diversity Plus: SAg Assay for Interleukin-8 (IL8) Biomarker Activity (AID 2283094). The settings on record: primary human HUVEC with PBMC; actives raise or lower the signal. In outline:
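ELISA readout of IL-8 from a superantigen-activated endothelial/PBMC primary human co-culture, taken 24 h post-dosing and fitted in both directions against DMSO; parallel SRB total-protein staining flags overt cytotoxicity.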

Test [11] is described as follows: BSK_SAg_Proliferation: Cell Proliferation Assessment in the BioMAP Diversity Plus: SAg Assay (AID 2283095).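 Also: relative cell number as total protein by SRB absorbance in sub-confluent culture.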 The settings on record: primary human HUVEC with PBMC. In outline:
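Relative cell number in the endothelial cell/PBMC co-culture was quantified at 96 h by SRB staining (0.1% SRB, 10% TCA fixation, read at 560 nm). Curves were fitted in both directions relative to DMSO baseline.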

Test [12] is described as follows: BSK_SAg_SRB: Viability Assessment in the BioMAP Diversity Plus: SAg Assay (AID 2283096).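 Also: cells read one day after compound addition; hits may be either gain or loss of signal compared with DMSO.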 Conditions: primary human HUVEC with PBMC. In outline:
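This overt-cytotoxicity endpoint quantifies protein in human endothelial/PBMC co-cultures at 24 h using SRB absorbance (560 nm) after trichloroacetic acid fixation. Values reflect signal change from the DMSO negative control, fitted bidirectionally.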

Test [13] concerns the target human CYP1A1, CYP1A1 (gene 1543) (UniProt P04798). In words: NVS_ADME_hCYP1A1: NovaScreen (NVS) CYP450-related Enzyme Activity (ADME) Assay for human CYP1A1 (AID 2283100; active = hit-call score of the fitted dose curve at least 0.9, where 1 is the maximum). In outline: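 Cell-free fluorescence assay of recombinant human CYP1A1 activity with a specific substrate, read 1 h after dosing. Compounds were screened in duplicate at 10 uM, then hits tested in concentration-response up to 20 uM; acetonitrile served as baseline.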

Test [14] addresses human CYP2B6, CYP2B6 (gene 1555) (UniProt P20813). The test can be described thus: NVS_ADME_hCYP2B6: NovaScreen (NVS) CYP450-related Enzyme Activity (ADME) Assay for human CYP2B6 (AID 2283101; active = hit-call score of the fitted dose curve at least 0.9, where 1 is the maximum). In outline:
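Fluorescence-based enzyme activity of recombinant human CYP2B6, measured 1 h post-dose against acetonitrile vehicle baseline. Screened at a single concentration of 10 uM in duplicate before concentration-response follow-up.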

The target of test [15] is human CYP1A2, CYP1A2 (gene 1544) (UniProt P05177). In words: NVS_ADME_hCYP1A2: NovaScreen (NVS) CYP450-related Enzyme Activity (ADME) Assay for human CYP1A2 (AID 2283102; active = hit-call score of the fitted dose curve at least 0.9, where 1 is the maximum;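 also: potency for inhibition since loss of fluorescence marks reduced CYP1A2 activity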). The method, boiled down: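 Cell-free recombinant human CYP1A2 expressed in insect cells, with fluorogenic substrate; fluorescence intensity read 0.5 h after dosing. Loss of signal relative to acetonitrile baseline scored. Primary screen in duplicate at 10 uM; actives retested in concentration series.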
Chain of human CYP1A2, CYP1A2 (gene 1544) (P05177 whole entry, looked up): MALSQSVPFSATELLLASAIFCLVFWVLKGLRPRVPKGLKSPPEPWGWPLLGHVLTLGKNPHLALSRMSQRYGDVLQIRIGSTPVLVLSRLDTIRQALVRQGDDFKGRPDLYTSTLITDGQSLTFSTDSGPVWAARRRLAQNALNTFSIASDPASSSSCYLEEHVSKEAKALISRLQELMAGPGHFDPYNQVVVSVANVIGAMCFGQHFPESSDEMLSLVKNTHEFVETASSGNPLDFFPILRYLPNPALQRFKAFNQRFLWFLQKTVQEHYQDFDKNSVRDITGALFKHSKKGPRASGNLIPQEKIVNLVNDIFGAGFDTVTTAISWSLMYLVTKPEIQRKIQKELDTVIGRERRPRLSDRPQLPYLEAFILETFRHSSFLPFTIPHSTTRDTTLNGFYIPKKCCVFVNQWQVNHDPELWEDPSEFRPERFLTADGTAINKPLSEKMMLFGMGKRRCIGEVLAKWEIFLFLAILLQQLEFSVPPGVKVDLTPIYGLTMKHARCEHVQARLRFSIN

Inconclusive results are not listed. The source made the active and inactive calls. The calls were made as follows, unless noted: active = hit-call score of the fitted dose curve at least 0.9, where 1 is the maximum; inactive = score below 0.9.

Chain of E-selectin (Homo sapiens) (P16581 whole entry, looked up): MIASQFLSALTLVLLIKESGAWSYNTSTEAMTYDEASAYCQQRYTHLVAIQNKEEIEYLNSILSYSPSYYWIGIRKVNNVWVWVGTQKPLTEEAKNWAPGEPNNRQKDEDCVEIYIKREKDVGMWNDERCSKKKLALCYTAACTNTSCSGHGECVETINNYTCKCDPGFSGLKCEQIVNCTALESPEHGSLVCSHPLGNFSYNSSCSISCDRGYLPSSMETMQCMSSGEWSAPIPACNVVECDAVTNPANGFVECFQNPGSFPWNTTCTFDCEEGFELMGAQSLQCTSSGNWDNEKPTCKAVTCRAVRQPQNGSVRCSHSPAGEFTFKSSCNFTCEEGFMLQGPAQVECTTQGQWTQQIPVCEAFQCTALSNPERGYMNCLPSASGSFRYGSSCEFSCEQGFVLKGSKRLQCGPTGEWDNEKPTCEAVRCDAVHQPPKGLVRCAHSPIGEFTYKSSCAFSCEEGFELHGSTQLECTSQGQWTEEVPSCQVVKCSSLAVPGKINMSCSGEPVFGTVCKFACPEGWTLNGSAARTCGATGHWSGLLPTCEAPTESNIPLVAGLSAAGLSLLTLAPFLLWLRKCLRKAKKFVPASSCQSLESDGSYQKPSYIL
Chain of Tumor necrosis factor (Homo sapiens) (P01375 whole entry, looked up): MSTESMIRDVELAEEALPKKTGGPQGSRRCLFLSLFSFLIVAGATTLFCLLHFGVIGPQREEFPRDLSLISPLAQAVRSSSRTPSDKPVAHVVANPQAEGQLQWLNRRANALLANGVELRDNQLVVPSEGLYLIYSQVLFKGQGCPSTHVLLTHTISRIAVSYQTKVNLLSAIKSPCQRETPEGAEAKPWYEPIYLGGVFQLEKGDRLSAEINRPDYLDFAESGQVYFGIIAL
Chain of human CYP2B6, CYP2B6 (gene 1555) (P20813 whole entry, looked up): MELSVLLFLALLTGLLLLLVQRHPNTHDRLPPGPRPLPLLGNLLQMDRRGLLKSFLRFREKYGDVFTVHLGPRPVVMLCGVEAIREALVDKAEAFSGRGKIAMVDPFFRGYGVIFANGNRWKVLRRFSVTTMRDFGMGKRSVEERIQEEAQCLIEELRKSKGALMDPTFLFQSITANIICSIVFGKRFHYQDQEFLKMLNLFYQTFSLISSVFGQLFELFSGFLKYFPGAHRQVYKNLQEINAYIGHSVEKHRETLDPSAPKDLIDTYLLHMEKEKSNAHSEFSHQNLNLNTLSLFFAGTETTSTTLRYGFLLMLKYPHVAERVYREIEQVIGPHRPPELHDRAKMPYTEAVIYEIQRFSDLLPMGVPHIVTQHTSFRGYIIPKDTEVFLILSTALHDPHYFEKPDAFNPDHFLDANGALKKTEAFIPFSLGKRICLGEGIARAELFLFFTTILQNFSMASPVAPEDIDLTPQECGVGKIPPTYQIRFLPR
Chain of human CYP1A1, CYP1A1 (gene 1543) (P04798 whole entry, looked up): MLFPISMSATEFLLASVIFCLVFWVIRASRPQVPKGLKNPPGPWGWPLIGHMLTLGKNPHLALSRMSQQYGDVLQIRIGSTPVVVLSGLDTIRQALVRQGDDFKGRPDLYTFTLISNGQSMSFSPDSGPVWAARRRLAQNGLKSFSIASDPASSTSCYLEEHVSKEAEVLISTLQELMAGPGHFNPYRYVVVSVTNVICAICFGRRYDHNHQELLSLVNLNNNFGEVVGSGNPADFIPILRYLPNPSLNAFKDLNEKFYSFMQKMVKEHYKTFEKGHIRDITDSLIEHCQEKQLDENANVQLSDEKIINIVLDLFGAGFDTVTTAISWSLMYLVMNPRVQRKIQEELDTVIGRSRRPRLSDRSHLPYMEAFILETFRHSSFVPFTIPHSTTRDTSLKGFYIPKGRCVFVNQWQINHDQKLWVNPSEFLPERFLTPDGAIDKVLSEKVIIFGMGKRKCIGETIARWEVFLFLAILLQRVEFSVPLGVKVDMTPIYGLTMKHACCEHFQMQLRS

Regarding `CC(C)(O)c1coc(S(=O)(=O)NC(=O)Nc2c3c(cc4c2CCC4)CCC3)c1`, the outcome in test [1] is “inactive”; in test [2], “inactive”; in test [3], “inactive”; in test [5], “inactive”; in the test with CD38, CD38 (gene 952), “inactive”; with CD40, CD40 (gene 958), “inactive”. Also, the outcome in the test with CD69, CD69 (gene 969) is “inactive”; in [6] it was “inactive”; in test [7], “inactive”; in test [8], “inactive”; in [9], “inactive”; in test [10], “inactive”. The result in [11], in test [12] and in [13] was inactive. Moreover, the AC50 – broadly, the concentration at which the activity in the assay is half-maximal – in [4] was 0.405 µM (active); in [14] it was 6.39 µM (active); in test [15], 16 µM (active).
In the case of `COC(=O)c1c(Cl)c(Cl)c(C(=O)OC)c(Cl)c1Cl`, the outcome was “inactive” in [1]; “inactive” in test [3]; “inactive” in test [4]; “inactive” in test [5]; “inactive” with CD38, CD38 (gene 952); “inactive” in the test with CD69, CD69 (gene 969). The result in test [6], in test [7], in test [8], in [9], in test [10] and in test [11] was inactive. The outcome in [12] was inactive. The AC50 is 20 µM (active) in test [2]; 20 µM (active) with CD40, CD40 (gene 958); 8.47 µM (active) in test [15].
For `COC(=O)CC(=O)OC`, the outcome in test [1] is “inactive”; in [2], “inactive”; in test [3], “inactive”; in test [4], “inactive”; in test [5], “inactive”; in the test with CD38, CD38 (gene 952), “inactive”. In addition, the outcome in the test with CD40, CD40 (gene 958) was “inactive”; with CD69, CD69 (gene 969), “inactive”; in [6], “inactive”; in [7] it was “inactive”; in [8] it was “inactive”; in test [9], “inactive”. For the same compound, the result in test [10] and in test [12] was inactive.
For `CC(=O)c1ccc2c(c1)[C@H](NC(=O)c1ccc(F)cc1)[C@@H](O)C(C)(C)O2`, the outcome in test [1] was “inactive”; in [2] it was “inactive”; in test [3] it was “inactive”; in test [4], “inactive”; in [5], “inactive”; with CD38, CD38 (gene 952) it was “inactive”. Besides, the outcome with CD40, CD40 (gene 958) is “inactive”; in the test with CD69, CD69 (gene 969), “inactive”; in [6], “inactive”; in test [7], “inactive”; in test [8], “inactive”; in [9], “inactive”. The result in test [10] and in test [12] was inactive.

The record behind these values is PubChem BioAssay (EPA / NIEHS).
